Many of the other results were omitted from the sample, so hits are more common in it than they were.
Sm TGR block – inhibitors of Schistosoma mansoni thioredoxin glutathione reductase | purified TGR, DTNB reduction, TNB absorbance 405 nm | Potency, µM (titrated, usually from 114 µM), actives largely listed as inhibitors | Q962Y6 | 360,000 compounds, 3% hits; note: nearly all actives have a fitted effect of over 60% in size
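First, TGR (20 nM dispensed) and NADPH were mixed with compound. Second, a 15 min room-temperature incubation followed. Third, further NADPH and then DTNB were added to start the reaction. Finally, TNB absorbance was monitored kinetically.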
CHX counter – counter-screen for Shiga toxin inhibitors: cycloheximide protein synthesis inhibition; cell reporter, cycloheximide protein synthesis inhibition counterscreen; max response, %; 300,000 compounds, 12% hits; in the data active = max response mostly above about 13%, no sharp cut-off; inactive = mostly below about 14%; note: read at 38.3 µM for the half of the compounds with a filed dose
Tb PYK inh – T. brucei pyruvate kinase inhibition. Q57TT1. TbPYK enzyme, Kinase-Glo Plus ATP luminescence, 45 min. Potency, µM (series often up to 76.8 µM), actives largely listed as inhibitors. 410,000 compounds, 0.12% hits; note: nearly all actives have a fitted effect of over 50% in size
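Readout: single end-point luminescence (Kinase-Glo Plus, 10 min). Reaction conditions were TbPYK/substrate plus 130 uM ADP, 45 min at RT, pH 7.2 TEA buffer. No-enzyme wells served as controls, and data were normalized before concentration-response fitting.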
LmPK inhibitor – inhibitors of Leishmania mexicana pyruvate kinase. Q27686. purified LmPK, Kinase-Glo ATP luminescence, 1 h. Potency, µM (titrated, usually from 57.5 µM), most hits filed as inhibitors. 290,000 compounds, 0.37% hits. AID 1721
Target sequence (Q27686 whole entry, looked up): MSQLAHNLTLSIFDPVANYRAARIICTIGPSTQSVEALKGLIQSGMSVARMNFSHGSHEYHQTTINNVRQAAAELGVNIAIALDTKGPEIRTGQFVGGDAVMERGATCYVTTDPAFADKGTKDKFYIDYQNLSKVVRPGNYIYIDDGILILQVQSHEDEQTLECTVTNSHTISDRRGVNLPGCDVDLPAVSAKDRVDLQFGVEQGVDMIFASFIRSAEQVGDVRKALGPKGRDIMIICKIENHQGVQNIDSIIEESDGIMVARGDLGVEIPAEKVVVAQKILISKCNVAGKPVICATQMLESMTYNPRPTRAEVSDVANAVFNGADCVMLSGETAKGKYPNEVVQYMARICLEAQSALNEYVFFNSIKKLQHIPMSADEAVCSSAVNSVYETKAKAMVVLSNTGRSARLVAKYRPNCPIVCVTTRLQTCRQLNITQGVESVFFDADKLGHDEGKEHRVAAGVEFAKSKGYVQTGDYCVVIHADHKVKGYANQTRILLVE
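Screened at intermediate enzyme activity to detect both inhibitors and activators: LmPK at 0.1 nM, with a 0.5 nM enzyme column as activation reference. PEP 0.5 mM, ADP 0.1 mM; ATP detected by luminescence after 1 h.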
FBPA Giardia inh – blocks Giardia fructose-bisphosphate aldolase activity. A8B2U2. purified Giardia FBPA. Potency, µM (doses to about 59.6 µM), actives largely listed as inhibitors. 290,000 compounds, 0.71% hits; note: nearly all actives have a fitted effect of over 55% in size
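Giardia FBPA (40 nM reagent) was preincubated 10 min at RT with compound (up to 57.5 uM final), then substrate plus GAPDH/TPI/NAD/arsenate coupling system with diaphorase/resazurin was added; resorufin fluorescence (525/598 nm) was read after 20 min.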
Shiga inhibitor – inhibitors of Shiga toxin in Vero cells | AID 2315 | Vero cells, Shiga toxin protein synthesis inhibition reporter | 290,000 compounds, 9.2% hits | inhibition, % at 38.7 µM; in the data active = inhibition mostly above about 28%, no sharp cut-off; inactive = mostly below about 43%
Hits are given with their value; [ ] = another dose, or the depositor's remark. Unless noted, calls come from the whole dose curve; as a rule, active = well fitted curve in the direction sought with a large enough effect; inconclusive = small, poorly fitted or top-dose-only effect, or another doubt; inactive = no such curve, though single readings can be large; an effect the other way counts as inactive or inconclusive.

CCOc1ccc2[nH]c(SCC(=O)OC)c([N+](=O)[O-])c2c1 was read as Sm TGR block 44.7µM, CHX counter inactive, Tb PYK inh inactive, LmPK inhibitor inactive, FBPA Giardia inh inactive and Shiga inhibitor inactive.
Screening Cc1c(/C(O)=C2\C(=O)C(=O)N(CCCN(C)C)C2c2ccccc2)cnn1-c1ccccc1 (configuration not stated) returned Sm TGR block inactive, CHX counter inactive, Tb PYK inh inactive, LmPK inhibitor inactive, FBPA Giardia inh inactive and Shiga inhibitor inactive.
Screening O=C(CCCOc1ccccc1)N1CCc2ccccc2C1 returned Sm TGR block inactive, CHX counter 39, Tb PYK inh inactive, LmPK inhibitor inactive, FBPA Giardia inh inactive and Shiga inhibitor 85.
Screening O=C(NC1CC1)c1sc2cc(Cl)ccc2c1Cl returned Sm TGR block inactive and Tb PYK inh inactive.
For O=C(NCc1ccccn1)Nc1cccc(NC(=O)NCc2ccccn2)c1 the results were Sm TGR block inactive, CHX counter inactive, Tb PYK inh inactive, LmPK inhibitor inactive, FBPA Giardia inh inactive and Shiga inhibitor inactive.
O=C(c1ccc(F)cc1)c1cn(Cc2ccccc2)c2cc3c(cc2c1=O)OCO3 was read as Sm TGR block inactive and Tb PYK inh inactive.
For FC(F)(F)c1ccccc1-c1nc(NCc2cccnc2)c2ccccc2n1 the results were FBPA Giardia inh inactive.
Screening CC(C)OC(=O)c1ccc(NC(=O)c2ccccc2)cc1 returned Sm TGR block inactive, CHX counter 66, Tb PYK inh inactive, LmPK inhibitor inactive, FBPA Giardia inh inactive and Shiga inhibitor 69.
For COc1cc2c(cc1NC(=O)CSc1nc3ccccc3[nH]1)oc1ccccc12 the results were Sm TGR block inactive, CHX counter inactive, Tb PYK inh inactive, LmPK inhibitor inactive and Shiga inhibitor inactive.
For CC(=O)N/N=C\c1ccccc1OC/C=C/c1ccccc1 the results were Sm TGR block inactive, CHX counter 22, Tb PYK inh inactive, LmPK inhibitor inactive, FBPA Giardia inh inactive and Shiga inhibitor inactive.
Cc1cccc(CS(=O)(=O)c2nnc([C@H](Cc3ccccc3)NC(=O)OC(C)(C)C)o2)c1 was read as Sm TGR block 1.8µM, CHX counter inactive, Tb PYK inh inactive, LmPK inhibitor inactive, FBPA Giardia inh inactive and Shiga inhibitor inactive.
COc1ccc(OC)c(NC(=O)COC(=O)/C=C/c2ccco2)c1 was read as Tb PYK inh inactive.
For C=CC1=C2C=C(C3CC3)N(C3CCCCC3)C=C2C(=O)C(C)(OC(=O)c2ccco2)C1=O (configuration not stated) the results were LmPK inhibitor inactive[11.5 µM] and FBPA Giardia inh inconclusive.
`O=C(O)c1cccc(Cn2c(Cl)c(/C=N/NC(=O)c3ccccc3O)sc2=O)c1` gave Sm TGR block 40µM, CHX counter 17, Tb PYK inh inactive, LmPK inhibitor inactive, FBPA Giardia inh inactive and Shiga inhibitor inactive.
Screening CN(C(=O)c1ccco1)c1nc(-c2ccc(F)cc2)cs1 returned Sm TGR block inactive, CHX counter 45, Tb PYK inh inactive, LmPK inhibitor inactive, FBPA Giardia inh inactive and Shiga inhibitor 58.
O=C1CC(=O)Nc2cc(S(=O)(=O)N3CCN(c4ccc([N+](=O)[O-])cc4)CC3)ccc2N1 was read as Sm TGR block 11µM, CHX counter inactive, Tb PYK inh inactive, LmPK inhibitor inactive, FBPA Giardia inh inactive and Shiga inhibitor inactive.
`COc1ccc(C2C=C(Nc3ccccc3)C(=O)N2c2ccccc2)cc1OC` (configuration not stated) gave Sm TGR block inactive, CHX counter 37.7, Tb PYK inh inactive, LmPK inhibitor inactive, FBPA Giardia inh inactive and Shiga inhibitor 65.7.
`CCCn1c(-c2cc(OC)c(OC)c(OC)c2)nc2nc3ccccc3nc21` gave Sm TGR block inactive, CHX counter inactive, LmPK inhibitor inactive, FBPA Giardia inh inactive and Shiga inhibitor inactive.
`CC(=O)Nc1ccc(N(C(=O)c2ccco2)C(C(=O)NC2CCCCC2)c2ccccc2)cc1` (configuration not stated) gave Sm TGR block inactive, CHX counter 12, Tb PYK inh inactive, LmPK inhibitor inactive, FBPA Giardia inh inactive and Shiga inhibitor 35.
Screening Cc1ccccc1/C=C1\Oc2ccccc2C1=O returned Tb PYK inh inactive.
Screening C[C@@H]1CN(C(=O)c2cc(COc3cccc(C(F)(F)F)c3)on2)C[C@H](C)O1 returned Sm TGR block inactive, CHX counter inactive, Tb PYK inh inactive, LmPK inhibitor inactive and Shiga inhibitor inactive.
Screening C[n+]1ccccc1/C=C/c1c(F)cccc1F returned Sm TGR block 12.6µM, CHX counter inactive, Tb PYK inh inactive, LmPK inhibitor inactive, FBPA Giardia inh inconclusive and Shiga inhibitor inactive.
Screening COc1ccc(NC(C)=O)cc1NC(=O)C1(c2cccs2)CCOCC1 returned Sm TGR block inactive and Tb PYK inh inactive.
`COc1ccc(CCNC(=O)c2ccc3ccccc3n2)cc1` gave Sm TGR block inactive, CHX counter 52.3, Tb PYK inh inactive, LmPK inhibitor inactive, FBPA Giardia inh inactive and Shiga inhibitor 69.3.
`COc1ncnc2c1cnn2-c1ccccc1` gave Sm TGR block inactive, CHX counter 37, Tb PYK inh inactive, LmPK inhibitor inactive, FBPA Giardia inh inactive and Shiga inhibitor 81.
For C=C(CC(=O)OC)C[C@]1(CC(=O)OC)CC2(CC=C(C)C)C(=O)C(C(=O)c3ccccc3)=C(OC(=O)c3ccc(Br)cc3)C(CC=C(C)C)(C1)C2=O (some centres not stated) the results were FBPA Giardia inh inactive[12.9 µM].
For CCC(=O)Nc1ccc2c(c1)C(=O)N(C)C2=O the results were Sm TGR block inactive, CHX counter inactive, Tb PYK inh inactive, LmPK inhibitor inactive, FBPA Giardia inh inactive and Shiga inhibitor inactive.
Screening CCOc1ccc(CCNC(=O)COC(=O)/C=C/c2ccco2)cc1OCC returned Sm TGR block inactive, CHX counter inactive, Tb PYK inh inactive, LmPK inhibitor inactive and Shiga inhibitor inactive.
Screening O=C(Nc1ccc(OCc2ccccc2)cc1)Nc1ccccc1C(=O)NCCCN1CCOCC1 returned Sm TGR block inactive, CHX counter 35, Tb PYK inh inconclusive, LmPK inhibitor 14µM, FBPA Giardia inh inactive and Shiga inhibitor 48.
`Cc1ccc(Sc2c(C)[nH]n(C(C)(C)C)c2=O)cc1` gave Sm TGR block inactive, CHX counter inactive, Tb PYK inh inactive, LmPK inhibitor inactive, FBPA Giardia inh inactive and Shiga inhibitor inactive.
Screening Cc1ccc(C(=O)NCC(=O)NC23CC4CC(CC(C4)C2)C3)cc1 returned Sm TGR block inactive, CHX counter 37, Tb PYK inh inactive, LmPK inhibitor inactive and Shiga inhibitor 69.
Screening CCCN1C(C(=O)c2ccccc2)=C(OC(=O)COc2ccccc2)c2ccccc2S1(=O)=O returned Sm TGR block 11.2µM and Tb PYK inh inactive.
For CCOC(=O)c1ccc(-c2cc(C)no2)[nH]1 the results were Sm TGR block inactive, CHX counter inactive, Tb PYK inh inactive, LmPK inhibitor inactive, FBPA Giardia inh inactive and Shiga inhibitor 42.
